Data taken from PubChem BioAssay (NCI).
The panel holds about 83,000 compounds, 20% with a hit somewhere; the sample as a whole holds those more often.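 Values shown are percent growth following 48 h exposure of cells in 96-well plates to a single concentration of compound; below 10 was considered active.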 Unmarked numbers belong to inactive results. Active and inactive are the calls of the source.

These compounds were tested on OVCAR-4 ovarian (assay: NCI-60 one-dose screen, 48 h (100 = growth as untreated, 0 = no growth, -100 = all killed)). Settings: 10 µM.

SMILES	growth
C=CCN(CC=C)C(=O)[C@H](CC)[C@@H]1CC[C@@H](C)[C@@H]([C@H](C)[C@@H](O)[C@@H](C)C(=O)[C@H](CC)C2O[C@]3(C=C[C@@H](O)[C@]4(CC[C@@](C)([C@H]5CC[C@](O)(CC)[C@H](C)O5)O4)O3)[C@H](C)C[C@@H]2C)O1 (stereo partly drawn)	25.4%
O=C1CCn2c1c(O)c1ccccc1c2=O	104%
COc1ccc(-c2cc(-c3ccccc3)nc(SCCCCCCC(=O)NO)n2)cc1	76.6%
Cc1ccc(NC(=S)NNC(=S)Nc2ccc(C)cc2)cc1	106%
c1cncc(-c2csc(-c3c[nH]c4ccccc34)n2)c1	79.1%
CN(C)CCOc1cccc(-c2nc3sccn3c2-c2ccnc(S(C)(=O)=O)n2)c1	75.8%
CC(C)(C)c1ccc(S(=O)(=O)N[C@H]2CC[C@H]3[C@@H]4CCc5cc(OS(=O)(=O)O)ccc5[C@H]4CC[C@]23C)cc1	53.4%
Nc1nccc(OCCO)n1	109%
CC(C)c1ccc(C(C)C(=O)N(CC2=C(C(C)c3ccccn3)c3ccccc3C2)C(C)C)cc1 (stereo not drawn)	30.2%
Cc1c2cnccc2c(C)c2c1c1cc(O)ccc1n2C(C)C	25%
CCc1ccc(C2=NN(c3ccc(S(C)(=O)=O)cc3)C(=O)CC2)cc1	76.2%
COc1cc(/C=C2\CCCC3=C2NC(N)=NC3c2cc(OC)c(OC)c(OC)c2)cc(OC)c1OC (stereo not drawn)	27%
COc1ccc(-c2nn(-c3cccc(Cl)c3)cc2-c2cc(-c3ccccc3)[nH]c(=O)c2C#N)cc1	31%
CC(C)(C)OC(=O)N1CCc2c(sc3ncnc(N/N=C/c4ccccc4Br)c23)C1	72.9%
COc1ccc(-c2nn(-c3cccc(Cl)c3)cc2-c2nc(N)[nH]c(=O)c2C#N)cc1	85.7%
COc1ccc(-c2cc(-c3ccc(Cl)cc3)nc(SCCCC(=O)NO)n2)cc1	18.2%
COc1ccc(-c2nn(-c3cccc(Cl)c3)cc2-c2c(C#N)c(=O)n3[nH]c(-c4ccccc4)nc3c2C#N)cc1	97.3%
Cc1ccc(-n2c(C)nn3c(=O)c4c5c(sc4nc23)CN(C)CC5)cc1	102%
CCn1c(CSc2nc3ccccc3c(=O)n2CCc2ccccc2)n[nH]c1=S	85.6%
COc1cc2cc(Oc3ccc(NC(=O)Nc4ccc(Cl)c(Cl)c4)cc3)c(C)nc2cc1OC	31.9%

SMILES	growth
CCOC(=O)c1sc2ncnc(Nc3ccc4c(cnn4C(=O)Nc4ccc(C)c(Cl)c4)c3)c2c1C	115%
CN1CCc2c(sc3nc4n(-c5ccc(Cl)cc5)c(=O)[nH]n4c(=O)c23)C1	109%
COc1cc2c3c(n(C4CCN(C)CC4)c(=O)c2cc1OC)-c1cc2c(cc1C3=O)OCO2	84.9%
CCOC(=O)CSc1nc(-c2cc(OC)ccc2OC)cc(-c2ccc(OC)cc2)c1C#N	101%
CC(C)N(CCOc1ccc(-c2nc3sccn3c2-c2ccnc(S(C)(=O)=O)n2)cc1)C(C)C	72%
N#Cc1ccc(C(=O)CSc2nccc(Nc3ccc(C(=O)O)cc3)n2)cc1	115%
O=C(CNc1nnc(-c2cccnc2SCc2ccccc2)s1)Nc1nc(Cl)cc(Cl)n1	103%
COc1ccc(N(C)c2ncnc3occ(C)c23)cc1	40.2%
COC(=O)C1OC1c1cc([N+](=O)[O-])ccc1OC (stereo not drawn)	101%
N#Cc1c(-c2ccc(Cl)cc2)cc(-c2cc(O)ccc2O)nc1N	22.9%
CN(C)CCN(Cc1ccccc1)c1ccc2ccccc2n1	97.4%
COC(=O)c1c[nH]c2cc(OC(C)C)c(OC(C)C)cc2c1=O	109%
C=C/C(C)=C/C[C@]1(C)[C@H](C)[C@@H](OC(=O)CCC)[C@H](O)[C@@]23C(=C[C@H](OC)C[C@@H]12)[C@@H](OC(=O)CCC)O[C@H]3OC(C)=O	-2.11% (active)
O=C(Nc1cc([N+](=O)[O-])c2[nH]c(=O)c3ccccc3c2c1)C(F)(F)F	92.6%
Nc1nc(Cl)nc2c1ncn2C1O[C@H](CO)[C@@H](O)[C@@H]1F (stereo partly drawn)	80.2%
C#CC(C)(O)[C@@H]1C[C@H](CC(=O)O)C1(C)C (stereo partly drawn)	117%
COc1ccc(-c2nn(-c3cccc(Cl)c3)cc2/C=C2\NC(=S)N(c3ccc(Cl)cc3)C2=O)cc1	-62.1% (active)
COc1ccc2c(c1)OC(N)=C(C#N)C2c1cc(OC)c(OC)c(OC)c1 (stereo not drawn)	39.8%
IC(I)I	108%

Each compound was assayed on SK-OV-3 ovarian in the same assay as above. Settings: 10 µM.

SMILES	growth
C=CCN(CC=C)C(=O)[C@H](CC)[C@@H]1CC[C@@H](C)[C@@H]([C@H](C)[C@@H](O)[C@@H](C)C(=O)[C@H](CC)C2O[C@]3(C=C[C@@H](O)[C@]4(CC[C@@](C)([C@H]5CC[C@](O)(CC)[C@H](C)O5)O4)O3)[C@H](C)C[C@@H]2C)O1 (stereo partly drawn)	4.44% (active)
O=C1CCn2c1c(O)c1ccccc1c2=O	103%
COc1ccc(-c2cc(-c3ccccc3)nc(SCCCCCCC(=O)NO)n2)cc1	61.2%
Cc1ccc(NC(=S)NNC(=S)Nc2ccc(C)cc2)cc1	59.7%
CN(C)CCOc1cccc(-c2nc3sccn3c2-c2ccnc(S(C)(=O)=O)n2)c1	96.5%
CC(C)(C)c1ccc(S(=O)(=O)N[C@H]2CC[C@H]3[C@@H]4CCc5cc(OS(=O)(=O)O)ccc5[C@H]4CC[C@]23C)cc1	82.1%
Nc1nccc(OCCO)n1	102%
Cc1c2cnccc2c(C)c2c1c1cc(O)ccc1n2C(C)C	-15.7% (active)
COc1cc2c(cc1NC(=O)C(Cl)Cl)-c1ccc(NC(=O)C(Cl)Cl)cc1C2	56.3%
COc1cc(/C=C2\CCCC3=C2NC(N)=NC3c2cc(OC)c(OC)c(OC)c2)cc(OC)c1OC (stereo not drawn)	7.16% (active)
COc1ccc(-c2nn(-c3cccc(Cl)c3)cc2-c2cc(-c3ccccc3)[nH]c(=O)c2C#N)cc1	-47.3% (active)
COc1ccc(-c2nn(-c3cccc(Cl)c3)cc2-c2nc(N)[nH]c(=O)c2C#N)cc1	90%
COc1ccc(-c2cc(-c3ccc(Cl)cc3)nc(SCCCC(=O)NO)n2)cc1	5.99% (active)
Cc1ccc(-n2c(C)nn3c(=O)c4c5c(sc4nc23)CN(C)CC5)cc1	95.1%
COc1cc2cc(Oc3ccc(NC(=O)Nc4ccc(Cl)c(Cl)c4)cc3)c(C)nc2cc1OC	28.6%
CCOC(=O)c1sc2ncnc(Nc3ccc4c(cnn4C(=O)Nc4ccc(C)c(Cl)c4)c3)c2c1C	97.3%
CN1CCc2c(sc3nc4n(-c5ccc(Cl)cc5)c(=O)[nH]n4c(=O)c23)C1	96.8%
CCOC(=O)CSc1nc(-c2cc(OC)ccc2OC)cc(-c2ccc(OC)cc2)c1C#N	85%
N#Cc1ccc(C(=O)CSc2nccc(Nc3ccc(C(=O)O)cc3)n2)cc1	106%
O=C(CNc1nnc(-c2cccnc2SCc2ccccc2)s1)Nc1nc(Cl)cc(Cl)n1	99.2%
COc1ccc(N(C)c2ncnc3occ(C)c23)cc1	19.9%
COC(=O)C1OC1c1cc([N+](=O)[O-])ccc1OC (stereo not drawn)	92.1%
CN(C)CCN(Cc1ccccc1)c1ccc2ccccc2n1	97.2%
COC(=O)c1c[nH]c2cc(OC(C)C)c(OC(C)C)cc2c1=O	55.2%
C=C/C(C)=C/C[C@]1(C)[C@H](C)[C@@H](OC(=O)CCC)[C@H](O)[C@@]23C(=C[C@H](OC)C[C@@H]12)[C@@H](OC(=O)CCC)O[C@H]3OC(C)=O	-89.7% (active)
O=C(Nc1cc([N+](=O)[O-])c2[nH]c(=O)c3ccccc3c2c1)C(F)(F)F	81.2%
Nc1nc(Cl)nc2c1ncn2C1O[C@H](CO)[C@@H](O)[C@@H]1F (stereo partly drawn)	34.5%
C#CC(C)(O)[C@@H]1C[C@H](CC(=O)O)C1(C)C (stereo partly drawn)	116%
COc1ccc(-c2nn(-c3cccc(Cl)c3)cc2/C=C2\NC(=S)N(c3ccc(Cl)cc3)C2=O)cc1	-47.8% (active)
